Experimental data from PubChem BioAssay (Tox21).
“And” between values parts separate entries of the source, which are not always exact repeats. Equal values may be shown once. Records with an inconclusive call do not appear. A call without a number means that no potency is given here. Some compounds were tested as several samples or in several runs, with calls that do not always agree. The source made the active and inactive calls. Unless noted, the call rests on the fitted dose curve; in most records, active means well fitted curve in the direction sought with a large enough effect in the repeat runs; inconclusive means weak or mixed curves; inactive means no such curve, though single readings can be large; an effect the other way counts as inactive or inconclusive.

Tests used:
[1] = qHTS assay for small molecule agonists of the p53 signaling pathway (AID 651631; calls by dose curve; further: nearly all actives have a fitted effect of over 15% in size; further: potency means the concentration at half of the fitted maximal effect)
Outline: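 Fluorescence intensity from cleaved LiveBLAzer B/G substrate (2 h, room temperature) served as the signal. Beforehand, HCT-116 reporter cells bearing p53 response elements were treated 16 h at 37 °C with DMSO-dissolved compounds.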

[2] = qHTS assay for small molecules that induce genotoxicity in human embryonic kidney cells expressing luciferase-tagged ATAD5 (AID 651632); further: nearly all actives have a fitted effect of over 15% in size
Outline: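 HEK293T cells carrying a luciferase reporter tagged to ATAD5 were exposed to compound or DMSO vehicle for 16 hr at 37C, 5% CO2. Amplite was added, and after 30 min at room temperature luciferase activity was read as a marker of ATAD5 induction.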

[3] = qHTS assay for small molecule agonists of the p53 signaling pathway - cell viability (AID 651633; calls by dose curve; further: nearly all actives have a fitted effect of over 30% in size; further: potency means the concentration at half of the fitted maximal effect)
Outline: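 p53RE-bla cells, seeded at 4,000 per well and rested 5 h at 37 C/5% CO2, received compounds in DMSO for 16 h at 37 C. CellTiter-Glo was then added, and luminescence was read after 30 min at room temperature to gauge cytotoxicity.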

[4] = qHTS assay for small molecules that induce genotoxicity in human embryonic kidney cells expressing luciferase-tagged ATAD5 - cell viability (AID 651634; calls by dose curve; further: nearly all actives have a fitted effect of over 25% in size; further: potency means the concentration at half of the fitted maximal effect)
Outline: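 HEK293T cells expressing luciferase-tagged ATAD5 were exposed to compound or DMSO for 15.5 hr at 37C, 5% CO2. Viability was then read as live-cell protease activity by CellTiter-Fluor fluorescence after 30 min at 37C.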

[5] = qHTS assay for small molecule disruptors of the mitochondrial membrane potential - cell viability (AID 720634; calls by dose curve; further: nearly all actives have a fitted effect of over 20% in size; further: potency means the concentration at half of the fitted maximal effect)
Outline: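 HepG2 cells seeded overnight at 37 C, then exposed to compound or DMSO for 1 hr at 37 C, 5% CO2. m-MPI dye added, then CellTiter-Glo for 30 min at room temperature; viability read as ATP luminescence.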

[6] = qHTS assay to test for compound auto fluorescence at 590 nm (red) in HepG2 cells (AID 720674)
Outline: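 Compound auto-fluorescence is scored relative to Rose Bengal sodium, measured at 540/590 nm in live HepG2 cultures after 1 hr compound contact (37 C, 5% CO2).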

[7] = qHTS assay to test for compound auto fluorescence at 535 nm (green) in HepG2 cells (AID 720675)
[8] = qHTS assay to test for compound auto fluorescence at 460 nm (blue) in HEK293 cells (AID 720678)
Outline: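 Triamterene serves as the blue fluorophore standard. Compound signal at 405/460 nm is read in HEK293 wells (2,000 cells, 10% dialyzed FBS) after overnight treatment at 37C.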

[9] = qHTS assay to test for compound auto fluorescence at 590 nm (red) in HEK293 cells (AID 720679)
Outline: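 We plated HEK293 cells in 10% dialyzed FBS medium, let them adhere for 4-5 hr, then added 23 nL compound. Overnight at 37C and 5% CO2 preceded fluorescence measurement at 540/590nm.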

[10] = qHTS assay for small molecule disruptors of the mitochondrial membrane potential (AID 720635); further: potency means the concentration at half of the fitted maximal effect
Outline: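 HepG2 cells (2,000/well) attached overnight at 37C, then took compound for 1 hr at 37C, 5% CO2. Mito-MPS dye was added for 30 min; fluorescence was read at 490/535 nm (monomers) and 540/590 nm (aggregates).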

Structure (SMILES)	Potency [1]	Potency [2]	Potency [3]	Potency [4]	Potency [5]	Potency [6]	Potency [7]	outcome [8]	Potency [9]	Potency [10]
CC(C)=CCC/C(C)=C\CO	inactive	inactive	inactive	inactive	inactive	inactive	inactive	inactive	inactive	
CC(=O)C1(C)CC2=C(CCCC2(C)C)CC1C (configuration not stated)	inactive	inactive	inactive	inactive		inactive	inactive	inactive	inactive	
OCCO	inactive	inactive	inactive	inactive	inactive	inactive	inactive	inactive	inactive	inactive
CCCCOCCOCCOCCO	inactive	inactive	inactive	inactive		inactive	inactive	inactive	inactive	
C[Si](C)(C)O[Si](C)(C)C	inactive	inactive	inactive	inactive	inactive	inactive	inactive	inactive	inactive	inactive
COC(=O)c1ccccc1	inactive	inactive	inactive	inactive	inactive	inactive	inactive	inactive	inactive	inactive
O=C(c1ccc(OCCN2CCCCC2)cc1)c1c(-c2ccc(O)cc2)sc2cc(O)ccc12	29.8 µM (active) and 68.7 µM (active) and 61.1 µM (active)		29.8 µM (active) and 61.2 µM (active) and 61.1 µM (active)	26.6 µM (active) and 54.5 µM (active)	inactive	inactive	inactive	inactive	inactive	4.22 µM (active) and 1.72 µM (active) and 4.33 µM (active)
c1ccncc1	inactive	inactive	inactive	inactive	inactive	inactive	inactive	inactive	inactive	
CNCCCC12CCC(c3ccccc31)c1ccccc12	inactive	inactive		inactive	inactive	inactive	inactive	inactive	inactive	
Nc1ncnc2nc[nH]c12	inactive	inactive	inactive	inactive	inactive	inactive	inactive	inactive	inactive	
O=CCc1ccccc1	inactive	inactive	inactive	inactive	inactive	inactive	inactive	inactive	inactive	inactive and 54.5 µM (active)
Cc1ccc(C)c(O)c1C	inactive	inactive	inactive	inactive	inactive	inactive	inactive	inactive	inactive	inactive
CN(C)CCN(Cc1cccs1)c1ccccn1	inactive	inactive	inactive	inactive	inactive	inactive	inactive	inactive	inactive	inactive
CC(C)OB(OC(C)C)OC(C)C	inactive	inactive	inactive	inactive	inactive	inactive	inactive	inactive	inactive	inactive
COc1ccc(OC)c(C(O)CNC(=O)CN)c1 (configuration not stated)	inactive	inactive	inactive	inactive	inactive	inactive	inactive	inactive	inactive	inactive
CC1=CCC(C(C)(C)O)CC1 (configuration not stated)	inactive	inactive	inactive	inactive		inactive	inactive	inactive	inactive	
C=CC(C)(CCC=C(C)C)OC(C)=O (configuration not stated)	inactive	inactive	inactive		inactive	inactive	inactive	inactive	inactive	inactive
OC1CCCCCCCCCCC1		inactive	inactive	inactive	inactive	inactive	inactive	inactive	inactive	55 µM (active) and 54.5 µM (active)
COC(C)COC(C)COC(C)CO (configuration not stated)		inactive	inactive	inactive	inactive	inactive	inactive	inactive	inactive	inactive
c1ccc2sc(SSN3CCOCC3)nc2c1		inactive	inactive	inactive	inactive	inactive	inactive	inactive	inactive	34.3 µM (active) and 27.3 µM (active)
CC(C)OC=O		inactive	inactive	inactive	inactive	inactive	inactive	inactive	inactive	inactive
COc1ccc(C(=O)CC(=O)c2ccc(C(C)(C)C)cc2)cc1		inactive	inactive	inactive	inactive and 18.5 µM (active)	inactive	inactive	inactive	inactive	inactive and 16.5 µM (active)
